Records with an inconclusive call do not appear. The source made the active and inactive calls. Rule for the calls: active = hit-call score of the fitted dose curve at least 0.9, where 1 is the maximum; inconclusive = response in the unintended direction; inactive = score below 0.9.
These molecules were tested against human Dopamine Transporter (DAT), SLC6A3 (gene 6531) (UniProt Q01959) (assay: NVS_TR_hDAT: NovaScreen (NVS) Transporter Assay for human Dopamine Transporter (DAT) (AID 2283374);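 note: activity means loss of bound radioligand signal relative to DMSO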).
Summary of the method: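 Extracted human SLC6A3 protein incubated 1 h with radioligand and test chemical; bound fraction separated on filters and counted. Single 25 uM duplicate screen preceded concentration-response follow-up; positive and negative controls on every plate.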

Sequence of human Dopamine Transporter (DAT), SLC6A3 (gene 6531) (Q01959 whole entry, looked up): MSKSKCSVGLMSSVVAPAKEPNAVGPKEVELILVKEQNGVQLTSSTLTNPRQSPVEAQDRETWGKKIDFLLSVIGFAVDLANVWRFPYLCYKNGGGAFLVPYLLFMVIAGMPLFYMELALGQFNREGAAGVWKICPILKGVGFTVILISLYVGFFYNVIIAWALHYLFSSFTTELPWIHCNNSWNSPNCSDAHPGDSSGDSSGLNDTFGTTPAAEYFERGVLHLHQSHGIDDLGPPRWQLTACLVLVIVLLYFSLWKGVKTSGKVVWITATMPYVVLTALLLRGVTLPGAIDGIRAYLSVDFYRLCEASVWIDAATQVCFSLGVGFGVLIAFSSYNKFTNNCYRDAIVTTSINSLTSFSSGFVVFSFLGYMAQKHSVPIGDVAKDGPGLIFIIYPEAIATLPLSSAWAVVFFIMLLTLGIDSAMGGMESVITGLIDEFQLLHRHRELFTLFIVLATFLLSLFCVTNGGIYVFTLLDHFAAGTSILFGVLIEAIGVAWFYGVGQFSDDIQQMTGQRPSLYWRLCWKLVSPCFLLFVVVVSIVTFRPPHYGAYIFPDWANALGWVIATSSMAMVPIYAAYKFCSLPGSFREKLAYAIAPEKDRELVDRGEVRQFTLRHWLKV

AC50, active:
CS(=O)(=O)OCCCCOS(C)(=O)=O 25 µM, O=C1OC[C@H](Cc2cccc(O)c2)[C@H]1Cc1cccc(O)c1 0.0517 µM, COc1ccc(CCN2CCC(Nc3nc4ccccc4n3Cc3ccc(F)cc3)CC2)cc1 3.89 µM, CN(c1nccc(=O)[nH]1)C1CCN(c2nc3ccccc3n2Cc2ccc(F)cc2)CC1 11.5 µM

outcome, inactive:
ClC(c1ccccc1)(c1ccccc1)c1ccccc1

The molecules below were run against human Norepinephrine Transporter (NET), SLC6A2 (gene 6530) (UniProt P23975) (assay: NVS_TR_hNET: NovaScreen (NVS) Transporter Assay for human Norepinephrine Transporter (NET) (AID 2283377);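 note: cell-free membrane protein extracted from CHO cells expressing human NET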;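 for AC50: displacement of radioligand from human NET seen as loss of scintillation signal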).
Summary of the method: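 In this cell-free binding screen, chemicals at 25 uM (duplicate) compete with a radioligand for CHO-derived human NET over 1 hour, with filter-based radiodetection.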

Sequence of human Norepinephrine Transporter (NET), SLC6A2 (gene 6530) (P23975 whole entry, looked up): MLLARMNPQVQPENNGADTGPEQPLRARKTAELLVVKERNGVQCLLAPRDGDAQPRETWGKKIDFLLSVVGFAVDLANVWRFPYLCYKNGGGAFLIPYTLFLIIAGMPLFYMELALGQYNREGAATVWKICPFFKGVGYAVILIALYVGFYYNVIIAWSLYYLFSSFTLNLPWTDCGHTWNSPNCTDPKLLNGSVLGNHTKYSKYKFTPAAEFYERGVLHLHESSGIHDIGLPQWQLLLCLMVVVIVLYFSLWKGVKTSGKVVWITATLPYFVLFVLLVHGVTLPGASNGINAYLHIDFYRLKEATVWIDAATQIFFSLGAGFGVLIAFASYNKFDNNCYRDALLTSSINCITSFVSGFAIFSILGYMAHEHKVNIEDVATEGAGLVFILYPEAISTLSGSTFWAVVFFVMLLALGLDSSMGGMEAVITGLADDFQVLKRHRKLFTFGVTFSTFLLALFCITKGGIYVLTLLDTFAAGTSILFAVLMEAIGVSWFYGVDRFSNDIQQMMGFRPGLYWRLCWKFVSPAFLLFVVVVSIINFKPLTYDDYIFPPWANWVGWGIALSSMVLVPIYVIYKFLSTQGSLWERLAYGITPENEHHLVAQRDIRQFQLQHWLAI

AC50, active:
CC=Cc1ccc(OCC)c(O)c1 5.31 µM, COc1ccc(CCN2CCC(Nc3nc4ccccc4n3Cc3ccc(F)cc3)CC2)cc1 2.52 µM, COc1ccc(OC)c(N=Nc2c(O)ccc3ccccc23)c1 17.4 µM, COc1cc(Cl)c(OC)cc1N 25 µM

outcome, inactive:
CC=Cc1ccc(OC)c(OC)c1, CCN(CCC#N)c1ccc(N=Nc2ccc([N+](=O)[O-])cc2)cc1, CS(=O)(=O)OCCCCOS(C)(=O)=O, Nc1ccc(Cl)c([N+](=O)[O-])c1, CCCC(O)C(O)CO (centres undefined), CCCCCCCCCCCCCCCC(=O)OC/C=C(C)/C=C/C=C(C)/C=C/C1=C(C)CCCC1(C)C, C[C@@H]1CCN(C(=O)[C@H](CCCN=C(N)N)NS(=O)(=O)c2cccc3c2NC[C@H](C)C3)[C@@H](C(=O)O)C1, CN(c1nccc(=O)[nH]1)C1CCN(c2nc3ccccc3n2Cc2ccc(F)cc2)CC1, COc1cccc(OC)c1O, NC(=S)NNC(N)=S
